Source: PubChem BioAssay AID463116 (University of Pittsburgh Molecular Library Screening Center, 2010)
About 710 (71%) of roughly 1,000 compounds were called active. Not shown: some 7% with an inconclusive outcome.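 Rule for the calls: active = inhibition of receptor movement into the nucleus at or above a set limit in both runs, with normal cell brightness and cell count; inconclusive = limit reached in only one run, brightness and count normal; inactive = the rest.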 The set was probably picked from earlier hits. These entries were drawn from the full list.

Assay: dynein cargo transport inhibitors, GR-EGFP translocation, confirmation, imaging, high-content imaging, GR-EGFP cells (AID 463116);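 for inhibition: dexamethasone at 1 µM final in well for 30 min; nuclear minus cytoplasmic GR-EGFP mean intensity difference in channel 2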
Details: 3617.4 GR-EGFP nuclear translocation imaging, dexamethasone-induced, at 20 µM; inhibition: stronger effect = higher value; z-score: measured here: cell count per field

| Compound | inhibition | z-score |
| --- | --- | --- |
| O=C1NC(=O)N(c2ccccc2)C(=O)/C1=C/c1ccc([N+](=O)[O-])s1 | 81.8% (active) | 0.0604 |
| COc1cccc(N2C(=O)NC(=O)/C(=C\c3ccc([N+](=O)[O-])s3)C2=O)c1 | 81.3% (active) | 0.0253 |
